Shiga inhibitor = blocks Shiga toxin action in Vero cells. inhibition, % at 38.7 µM. hit rate 9.2% among 290,000. Vero cells, Shiga toxin protein synthesis inhibition reporter; in the data active = inhibition mostly above about 28%, no sharp cut-off; inactive = mostly below about 43%
Pf growth 96h = P. falciparum growth inhibition at 96 hours. P. falciparum luciferase reporter growth, 96 h. hit rate 6.9% among 320,000. Potency, µM (series often up to 28.7 µM), most hits filed as inhibitors
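Delayed-death screen, second-generation endpoint: infected erythrocytes, 2% hematocrit, 0.05% parasitemia final; 96 hours at 37 C, 5% CO2; luciferase detection reagent; luminescence decrease equals reduced growth.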
Pf growth 48h = inhibits P. falciparum growth in the first generation, 48 h. Potency, µM (top dose mostly 28.7 µM), most hits filed as inhibitors. AID 504832. P. falciparum luciferase growth in erythrocytes, 48 h. hit rate 5.9% among 310,000
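Luciferase-expressing P. falciparum in infected erythrocytes (2% hematocrit, 0.1% parasitemia final) in RPMI 1640/0.5% Albumax were exposed to compound for 48 hours at 37 C, 5% CO2; growth read as luminescence.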
MARV entry inh = Marburg virus entry inhibition; AID 540276; Potency, µM (highest dose often 37.8 µM), usual class: inhibitors; Marburg virus pseudotyped entry inhibition, cell reporter; hit rate 1.8% among 300,000; calls by dose curve; tested in HEK293 cells
LASV entry inh = inhibitors of Lassa virus binding or cell entry. Lassa virus pseudotype entry inhibition, cell reporter. Potency, µM (series often up to 37.9 µM), most hits filed as inhibitors. hit rate 1.2% among 300,000. AID 540256; calls by dose curve; tested in HEK293 cells; note: nearly all actives have a fitted effect of over 50% in size
CHX counter = counter-screen hit for Shiga toxin inhibitors, cycloheximide. cell reporter, cycloheximide protein synthesis inhibition counterscreen. max response, %. hit rate 12% among 300,000. AID 2314; in the data active = max response mostly above about 13%, no sharp cut-off; inactive = mostly below about 14%; note: read at 38.3 µM for the half of the compounds with a filed dose
Hits are given with their value; - = inactive; ? = inconclusive; . = no result given; ! = not active in a repeat. Most compounds without a hit are left out; they make up all but 19% or so of the library. Unless noted, calls come from the whole dose curve; as a rule, active = well fitted inhibition curve with a large enough effect; inconclusive = small, poorly fitted or top-dose-only effect, or another doubt; inactive = no such curve, though single readings can be large or run the other way.

SMILES	Shiga inhibitor	Pf growth 96h	Pf growth 48h	MARV entry inh	LASV entry inh	CHX counter
CCN(Cc1ccccc1)c1ccc(N=Nc2nn(C)c(C)c2[N+](=O)[O-])cc1	-	?	1.65µM	-	-	17.2
CC(=O)c1cnc2c(-c3ccc(Cl)cc3)c(C)nn2c1C	-	-	-	-	-	-
Cc1cc(C)c(C(N)=O)c(NCCc2ccccc2)n1	-	?	-	-	-	-
CCCCOc1ccc(C(=O)NCC(=O)NCC(=O)OCC)cc1	-	.	-	-	-	-
COc1ccc(-n2c(Cc3cccn3C)nnc2SCC(=O)NC2CCCCC2)cc1	-	-	?	-	-	-
Cc1cccc(C(=O)N=c2c(C#N)cc3c(=O)n4cccc(C)c4nc3n2Cc2ccco2)c1	-	13µM	.	14µM!	-	-
Cc1sc(NC(=O)c2ccco2)c(C(Nc2ccccn2)c2ccccc2)c1C (stereo not drawn)	-	?	?	-	?	13
CC(=O)c1sc(Nc2ccccn2)nc1C	-	-	-	-	-	-
COC(=O)c1c(C(=O)OC)c(-c2ccc(OC)cc2)n2c1CS(=O)(=O)C2	-	?	?	.	.	-
COc1cc(NC(=O)c2ccco2)c(OC)cc1NC(=O)CCC(=O)Nc1cccc(C)c1C	-	5.2µM	-	?	-	-
COc1cc(NC(=O)Cc2c(C(=O)O)c(C)cn2C)cc(OC)c1	.	.	.	.	-	.
CC(=O)c1cccc(NC(=O)C2CCCN2S(=O)(=O)c2cccc3cccnc23)c1 (stereo not drawn)	-	-	.	-	.	-
COc1cccc(C2NC(c3cccc(OC)c3O)C(C)C(=O)C2C)c1O (stereo not drawn)	-	-	?	?	-	-
O=C(NCC(=O)N(CCc1ccccc1)C(C(=O)NC1CCCC1)c1cccnc1)c1ccco1 (stereo not drawn)	-	-	15µM	-	-	-
O=C(/C=C/c1cccc([N+](=O)[O-])c1)NCCSc1ccccc1	-	10.4µM	?	-	-	17.1
Cn1c(C(=O)NCc2ccccn2)cc2c(=O)n3ccccc3nc21	58	?	-	?	-	29
COCCNC(=S)NN=C1CCCCCC1	-	-	?	.	.	-
CN(C(=O)c1cccs1)c1ccccc1C(=O)O	-	?	-	-	-	-
O=C(Nc1ccccc1)N1CCN(c2ccc(C(F)(F)F)cn2)CC1	-	-	.	-	-	-
COc1ccccc1N1CCN(/N=C/c2cccc(OC)c2OC)CC1	61	-	-	.	.	15
Cc1ccc2cc(/C=N/NC(=O)[C@H]3C[C@@H]3c3ccccc3)c(Cl)nc2c1	-	2.08µM	2.94µM	-	0.0651µM	15.9
Cc1ccc(Oc2ncc(CN3CCOCC3)s2)cc1	61	-	-	?	-	24
Cc1ccc(C(=O)NCC2CCCN2S(=O)(=O)c2ccc(C)cc2)cc1 (stereo not drawn)	.	10µM	?	-	-	.
CCN1CCN(c2ccc(S(=O)(=O)N3CCCCC3)cc2NC(=O)c2cc3ccccc3o2)CC1	.	2.08µM	4.15µM	?	-	.
O=C(COc1ccc(S(=O)(=O)N2CCCC2)cc1)NCCC1=CCCCC1	-	-	?	-	-	-
SMILES	Shiga inhibitor	Pf growth 96h	Pf growth 48h	MARV entry inh	LASV entry inh	CHX counter
COCOc1cc(OC)ccc1C(=O)/C=C/c1ccc2c(c1)OCO2	.	.	.	-	.	.
O=C(Nc1nc2c(s1)CCCC2)c1cccc(S(=O)(=O)N2CCCc3ccccc32)c1	-	?	9.3µM	?	?	-
CCN(CC)c1ccc(N=Cc2c(O)n(Cc3ccco3)c(=O)[nH]c2=O)cc1	-	?	11.7µM	-	-	-
Cc1ccc(CNc2ncc(-c3ccccc3)n2C)o1	-	-	-	-	-	25
CCCCNC(=O)CC1N=C2c3ccccc3N=C(SCC(=O)Nc3cccc(C)c3)N2C1=O (stereo not drawn)	-	2.62µM	1.85µM	-	-	-
CC(=O)OC(COC1C[C@@H]2CC[C@@]1(C)C2(C)C)C[N+]1(C)CCCCC1 (stereo partly drawn)	-	2.9µM	3.3µM	-	-	-
O=C(Nc1nnc(CC(=O)N2CCOCC2)s1)C1COc2ccccc2O1 (stereo not drawn)	-	-	-	-	?	-
O=C(O)CCN1C(=O)CC(N2C(=O)/C(=C/c3ccc(Cl)cc3)SC2=S)C1=O (stereo not drawn)	-	-	-	-	-	-
COc1ccc(C2CC(c3cccs3)=NN2S(=O)(=O)c2ccc(C)cc2)cc1 (stereo not drawn)	.	.	.	-	?	.
COc1ccc(NC(=S)/N=C(\N)Nc2nc(C)c3ccccc3n2)cc1	-	2.9µM	?	?	-	14
CCCOC1(C(F)(F)F)NC(=O)N(c2cccc(Cl)c2)C1=O (stereo not drawn)	.	.	.	-	-	.
Cc1ccc(N2CC(C(=O)NCCN3CCOCC3)CC2=O)cc1C (stereo not drawn)	-	-	-	-	-	-
C=CCC(NCc1ccco1)c1ccc(OC)c(OC)c1 (stereo not drawn)	-	-	.	-	-	-
OCCOc1ccccc1	.	-	-	.	.	.
Cc1ccc(C(=O)NC(=C(Cl)Cl)S(=O)(=O)c2ccc(C)cc2)cc1	-	-	-	?	?	-
CN(C)S(=O)(=O)c1ccc(C(=O)Nc2ccc(F)cc2F)cc1	-	-	-	.	.	-
COc1ccc(COC(=O)c2cccc(S(=O)(=O)N3CCN(C(C)=O)CC3)c2)cc1F	.	?	?	?	-	.
Nc1nc(-c2ccc(Cl)cc2)nn1C(=O)c1cccs1	-	13µM	-	-	-	-
OC1(c2ccc(Cl)cc2)CCN(Cc2cn[nH]c2-c2ccccc2)CC1	-	9.3µM	?	?	-	-
O=C(/C=C/c1ccc(O)cc1)c1ccc(NC2=C(N3CCCCC3)C(=O)c3ccccc3C2=O)cc1	160	0.17µM	0.52µM	?	?	59
Cc1cc(C(=O)N/N=C/c2ccncc2)c(C)o1	-	-	-	-	-	-
Cc1cc(C)nc(S/C=C/C(=O)c2ccccc2F)n1	119	-	-	?	?	54
CCCCCCCc1ccc(C2NC(=S)NC3=C2C(=O)c2ccccc23)cc1 (stereo not drawn)	-	?	-	.	.	-
CN(Cc1ccccc1)C(=O)C1CCN(S(=O)(=O)c2cc([N+](=O)[O-])ccc2Cl)CC1	-	?	-	-	.	-
Cc1cc(NC(=O)CCC(=O)N(CC(=O)NC2CCCC2)Cc2ccc(F)cc2)no1	-	-	-	-	-	-
SMILES	Shiga inhibitor	Pf growth 96h	Pf growth 48h	MARV entry inh	LASV entry inh	CHX counter
Cc1ccc(C)n1-c1ccccc1N	-	-	-	.	.	24
Cc1nn(C(=O)c2ccc3c(c2)OCO3)c(N)c1-c1ccccc1	76	-	-	.	.	39
CCOc1ccc(S(=O)(=O)N2CCN(c3ncccn3)CC2)cc1	-	?	-	-	-	-
COc1ccc2nc(NC(=O)CSc3nnnn3C3CCCCC3)sc2c1	-	-	-	-	-	-
O=C(CNC(=O)c1ccccn1)N/N=C/c1ccc2c(c1)OCO2	100	?	-	-	-	42
O=C1CCN(S(=O)(=O)c2ccccc2)CCN1CCOCc1ccccc1	-	9.28µM	-	.	.	-
C/C(=N\NC(=O)c1ccncc1)c1cccnc1	-	-	-	-	-	-
Cc1ccc(S(=O)(=O)NCC(=O)N2CCN(S(=O)(=O)c3ccc(Cl)cc3)CC2)cc1C	.	-	-	-	-	.
